Here are results for 39 molecules from PubChem BioAssay (NCI).

Compounds without any hit were thinned out: in the full panel of roughly 79,000, 15% have a hit. Values without a mark were called inactive. Activity calls are given as the source filed them. No stated cut-off is given here; in the data, active means growth inhibition above about 70%; inactive means the rest.

A short description of this assay: NCI Yeast Anticancer Drug Screen. Data for the cln2 rad14 strain (AID 165).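 Further: 0% = growth equal to vehicle treated cultures.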 As to conditions: S. cerevisiae cln2 rad14 strain, at 50.0 µM, hits give high values. The gist of the method:
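The screen exposed genetically defined yeast (cln2 rad14) to test compounds and scored growth inhibition relative to vehicle-treated controls.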
On to `O=[N+]([O-])C(CO)CCCC(CO)[N+](=O)[O-]` (centres undefined), for which the growth inhibition was -37.1%.
For `CN1CCC[N+](C)=C1c1ccc(N(C)C)cc1`, the growth inhibition is -14.2%.
The same measure for `COP1(=S)OCC2OC(n3cc(C)c(=O)[nH]c3=O)CC2O1` (centres undefined): -9.1%.
Under `CN(c1ccccc1)c1nc(=[N+]2CCCC2)ss1` stands 0.9%.
Under `NC(Cc1ccccc1)c1nn[nH]n1` (centres undefined) stands -40.6%; under `O=C1NC(=O)C2(c3ccccc3)CCN1C2=O` (centres undefined), -7%; under `Cc1cc(C)c(CCN(C)C)c(C)c1C`, 1.75%.
Consider `O=C1N=NC(Cl)c2ccccc21` (centres undefined), for which the growth inhibition is 2.65%.
The same measure for `CN(C)c1ccc(C=O)cc1.[C-]#[O+].[C-]#[O+].[C-]#[O+].[Cr]`: 1%; for `CC12CC/C(=N/NC(=O)Cc3c[nH]c4ccccc34)C=C1CCC1C2CCC2(C)C(OC(=O)c3ccccc3)CCC12` (centres undefined): 0.65%; for `COc1cccc(C2CC(=O)c3cccn32)c1` (centres undefined): 21.3%.
The same measure for `COc1cc(CC(N)c2ccccc2)ccc1O` (centres undefined): -20.8%; for `CCCCC1(CCSC(=S)OCC)C(=O)NC(=O)NC1=O`: -36.4%; for `CC(=O)Oc1ccc(CCN(C)C2CC3CCC2(C)C3(C)C)cc1OC(C)=O` (centres undefined): -11.2%.
The same measure for `O=[N+]([O-])c1cccc(C(Cl)Cl)c1`: 22.1%; for `CCOP(=S)(NCCCOC)OCC`: -32.4%; for `CCOC(OC1=C(C#N)CCCC1)C(C)[Se]c1ccccc1` (centres undefined): 41.9%.
On to `FC(F)(F)[S-].FC(F)(F)[S-].[C-]#[O+].[C-]#[O+].[C-]#[O+].[C-]#[O+].[C-]#[O+].[C-]#[O+].[C-]#[O+].[C-]#[O+].[Mn].[Mn]`, for which the growth inhibition was 99% (active).
The same measure for `BrCC[N+]12CC[N+](CCBr)(CC1)C2` (tested in a mixture with another compound): 61.5%; for `NS(=O)(=O)CC1CC[CH-]CC1.[Cl-].[Cl-].[Cl-].[Cl-].[Cl-].[Sb+5].c1ccncc1`: -12.2%; for `CC1(C)N=C(N)N=C(N)N1c1ccc(CCCCCCc2ccc(S(=O)(=O)F)cc2)cc1`: 99% (active).
Under `COC(=O)C1(O)c2ccccc2N=C2C1CCN2C` (centres undefined) stands 6.4%.
As to `[N-]=[N+]=CC(=O)CCC(=O)C=[N+]=[N-]`, the growth inhibition was -19.5%.
Under `CCCCCCCCCCCCCCCC[As](CCCCCCCCCCCCCCCC)SCC1OC(OC(C)=O)C(OC(C)=O)C(OC(C)=O)C1OC(C)=O` (centres undefined) stands 1%.
Turning to `CCCCSP(=O)(SCCCC)N1CCCCC1`, the growth inhibition was 97.8% (active).
The same measure for `CC(C)CN(CC(C)C)[N+](=O)[O-]`: 4.05%.
For `CN(N)c1ccc([N+](=O)[O-])cc1[N+](=O)[O-]`, the growth inhibition is -6.2%.
Under `O=c1ccc(=O)[nH][nH]1.[Zn+2]` stands -7.2%; under `O=C(c1cc(N(CCCl)CCCl)c([N+](=O)[O-])cc1[N+](=O)[O-])N1CCOCC1`, 3.55%; under `CCN(CC)CCn1c(=O)n(C)c2ccccc21`, -35%.
Turning to `Cc1nc2cccc(F)c2c(=O)n1-c1nnc(C(F)(F)F)s1`, the growth inhibition was 10.8%.
Take `O=P(O)(NCCCl)NCCCl`: the growth inhibition is -5.6%.
With `Clc1ccc(C(c2ccccc2Cl)C(Cl)(Cl)Cl)cc1` (centres undefined), the growth inhibition is -44.6%.
Consider `COc1ccc(C)cc1C(CC(=O)O)CC(=O)N(CCCl)CCCl` (centres undefined), for which the growth inhibition is 17.7%.
The same measure for `C[N+](C)(Cc1ccccc1[N+](=O)[O-])c1ccc(N(CCCl)CCCl)cc1`: -16.7%; for `O=C(CCCN1CCC2(CC1)C(=O)NCN2c1ccccc1)c1ccccc1`: -18.4%; for `NCCCC(N)P(=O)(O)O` (centres undefined): -106%.
The same measure for `ClCCCCBr`: 13.5%.
In the case of `CC(CN1NC12CCCC2)N1NC12CCCC2` (centres undefined), the growth inhibition is 24.4%.
